Results on 5 compounds are retold here after PubChem BioAssay.

Assay [1] relates to PRMT1 (protein arginine N-methyltransferase 1). Kind of assay: PRMT1 binders on small-molecule microarrays, primary screen, biochemical, small-molecule microarray, 635 nm fluorescence (AID 1088).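 Also: binding of Prmt1 protein to compounds spotted on small-molecule microarray slides.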 Particulars: small-molecule microarray binding, higher = more signal.
Assay [2] is described as follows: yeast growth modulation, basal conditions, primary screen, YJM789 clinical isolate, OD600, 24 h (AID 1089).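 Also: growth of clinical yeast isolate S. cerevisiae YJM 789 seeded 1000 cells per well; test concentration not given here.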 Particulars: S. cerevisiae YJM789 growth, higher = more signal, called active from +8 up or from −8 down.
Assay [3] in a line: fission yeast growth modulation, primary screen, strain 972, OD600, 24 h, no modulator (AID 1090).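 Also: basal condition with compound alone and no growth modifier present; test concentration not given here.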 Particulars: S. pombe 972 growth, higher = more signal, called active from +8 up or from −8 down.
Assay [4] can be described thus: S. cerevisiae growth modulation with rapamycin, primary screen, strain BY4716, OD600, 96 h (AID 1091). Also: test concentration not given here. To be noted: higher = more signal, called active from +8 up or from −8 down.
Assay [5] concerns the target Torsin-1A-interacting protein 2 (Homo sapiens) (UniProt Q8NFQ8). The experiment in a line: LULL1 binders on small-molecule microarray, primary screen, cell lysate, human LULL1 lysate, 635/667 nm fluorescence (AID 1092).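 Also: probe is lysate of COS7 cells overexpressing human LULL1; score merges per-feature 667 nm fluorescence with signal-to-noise.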 To be noted: hLULL1 lysate binding, 635 nm fluorescence, higher = more signal.
Assay [6] can be described thus: E. coli growth modulation, two-sided OD650, primary screen, E. coli filamentation project, strain DRC41, 24 h (AID 1093).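 Also: MC1000 strain lacking acrAB efflux and sulA so SOS filamentation is blocked; test concentration not given here.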 To be noted: OD650, 24 h, higher = more signal, called active from +8 up or from −8 down.
The nature of assay [7]: small-molecule microarray binders of probe aLefty2, primary screen, biochemical, biotinylated probe, 635/667 nm fluorescence (AID 1094).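 Also: score merges spot fluorescence near 667 nm with spot signal-to-noise ratio.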 Particulars: higher = more signal.
Assay [8] relates to Noggin (protein binding on small-molecule microarray). Kind of assay: Noggin binders on small-molecule microarray, primary screen, biochemical, 635/667 nm fluorescence (AID 1095).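 Also: score merges 667 nm feature fluorescence with signal to noise over triplicate slides.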 To be noted: 635 nm fluorescence, higher = more signal.
For assay [9], the target named is Neurogenic locus notch homolog protein 3 (Homo sapiens) (UniProt Q9UM47). Kind of assay: NOTCH3 binders on small-molecule microarray, primary screen, biochemical, 635/667 nm fluorescence (AID 1096). Particulars: NOTCH3 binding, 635 nm fluorescence, higher = more signal.
Sequence of Neurogenic locus notch homolog protein 3 (Homo sapiens) (Q9UM47 whole entry, looked up): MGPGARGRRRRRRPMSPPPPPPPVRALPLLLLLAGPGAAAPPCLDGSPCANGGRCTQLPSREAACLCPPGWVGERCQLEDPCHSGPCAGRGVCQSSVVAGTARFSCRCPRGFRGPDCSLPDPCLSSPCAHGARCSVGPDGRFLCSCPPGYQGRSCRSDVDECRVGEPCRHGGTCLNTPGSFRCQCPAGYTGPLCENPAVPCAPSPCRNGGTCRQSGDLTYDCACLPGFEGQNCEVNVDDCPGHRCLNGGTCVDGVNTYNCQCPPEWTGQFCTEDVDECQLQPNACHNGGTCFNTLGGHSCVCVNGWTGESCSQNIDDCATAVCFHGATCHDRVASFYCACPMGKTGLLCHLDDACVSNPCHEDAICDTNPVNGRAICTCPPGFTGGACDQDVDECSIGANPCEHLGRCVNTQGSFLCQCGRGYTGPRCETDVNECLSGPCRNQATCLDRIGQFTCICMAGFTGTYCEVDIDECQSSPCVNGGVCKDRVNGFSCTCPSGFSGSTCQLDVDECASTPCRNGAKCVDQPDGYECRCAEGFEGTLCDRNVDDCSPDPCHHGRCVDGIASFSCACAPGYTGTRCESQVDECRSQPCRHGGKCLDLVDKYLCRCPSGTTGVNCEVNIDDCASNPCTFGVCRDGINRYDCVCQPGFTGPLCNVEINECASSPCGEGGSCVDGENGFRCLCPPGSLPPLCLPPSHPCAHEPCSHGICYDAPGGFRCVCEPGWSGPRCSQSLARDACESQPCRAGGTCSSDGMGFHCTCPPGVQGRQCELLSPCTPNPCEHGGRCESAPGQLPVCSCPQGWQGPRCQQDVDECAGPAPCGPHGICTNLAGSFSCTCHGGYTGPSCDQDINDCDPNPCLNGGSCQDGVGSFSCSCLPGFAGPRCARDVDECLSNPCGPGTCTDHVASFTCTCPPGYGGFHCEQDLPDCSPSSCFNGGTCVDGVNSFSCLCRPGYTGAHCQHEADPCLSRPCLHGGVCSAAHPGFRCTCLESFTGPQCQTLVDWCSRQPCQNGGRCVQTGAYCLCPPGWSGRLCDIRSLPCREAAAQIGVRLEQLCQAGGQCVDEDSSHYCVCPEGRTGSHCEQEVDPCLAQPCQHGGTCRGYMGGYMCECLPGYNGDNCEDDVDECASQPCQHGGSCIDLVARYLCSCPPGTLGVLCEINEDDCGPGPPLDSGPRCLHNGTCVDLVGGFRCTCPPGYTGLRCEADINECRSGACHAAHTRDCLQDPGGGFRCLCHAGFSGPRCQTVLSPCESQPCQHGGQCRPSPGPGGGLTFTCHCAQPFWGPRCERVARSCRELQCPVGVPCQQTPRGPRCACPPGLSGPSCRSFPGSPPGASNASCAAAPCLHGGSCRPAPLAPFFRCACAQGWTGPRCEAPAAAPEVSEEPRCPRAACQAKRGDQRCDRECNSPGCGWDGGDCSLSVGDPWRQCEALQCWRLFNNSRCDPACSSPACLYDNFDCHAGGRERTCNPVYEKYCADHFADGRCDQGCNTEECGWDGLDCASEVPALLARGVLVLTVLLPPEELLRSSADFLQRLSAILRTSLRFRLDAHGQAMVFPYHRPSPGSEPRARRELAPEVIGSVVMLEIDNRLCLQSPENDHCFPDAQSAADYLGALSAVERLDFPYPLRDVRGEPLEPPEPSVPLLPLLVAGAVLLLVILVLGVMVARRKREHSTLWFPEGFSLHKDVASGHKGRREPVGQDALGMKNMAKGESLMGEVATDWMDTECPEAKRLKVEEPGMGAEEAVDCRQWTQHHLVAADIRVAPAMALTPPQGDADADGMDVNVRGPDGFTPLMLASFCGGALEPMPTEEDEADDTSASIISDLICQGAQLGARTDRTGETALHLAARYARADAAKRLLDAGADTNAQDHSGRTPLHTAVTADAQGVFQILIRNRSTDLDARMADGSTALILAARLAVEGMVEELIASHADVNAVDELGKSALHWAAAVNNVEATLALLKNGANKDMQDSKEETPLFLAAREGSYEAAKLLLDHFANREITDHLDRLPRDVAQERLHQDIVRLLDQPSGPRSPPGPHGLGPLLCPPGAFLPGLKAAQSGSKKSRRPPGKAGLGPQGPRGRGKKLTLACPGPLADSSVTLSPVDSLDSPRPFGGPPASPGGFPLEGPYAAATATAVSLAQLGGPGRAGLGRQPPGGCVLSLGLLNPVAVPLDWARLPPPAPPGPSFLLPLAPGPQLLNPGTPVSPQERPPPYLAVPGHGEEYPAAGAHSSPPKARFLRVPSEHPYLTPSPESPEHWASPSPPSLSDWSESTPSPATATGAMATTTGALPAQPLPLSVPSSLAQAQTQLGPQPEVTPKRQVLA
Assay [10] is described as follows: small-molecule microarray binders of probe aEGFR, primary screen, biochemical, biotinylated probe, 635/667 nm fluorescence (AID 1097).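 Also: probe is a biotinylated anti-EGFR antibody binding compounds printed on slides; score combines fluorescence near 667 nm and signal to noise of each spot.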 Particulars: higher = more signal.
Assay [11] relates to Plasmodium falciparum Sir2 (PF13_0152, Sir2A). Kind of assay: pfSir2 binders on small-molecule microarrays, primary screen, biochemical, small-molecule microarray, 635 nm fluorescence (AID 1098).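 Also: score merges spot fluorescence intensity with its signal-to-noise ratio.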 To be noted: small-molecule microarray binding, fluorescence 635 nm; higher = more signal.
Assay [12] in a line: small-molecule microarray binders of probe aDKK1, primary screen, biochemical, biotinylated probe, 635/667 nm fluorescence (AID 1099).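 Also: score merges 667nm spot fluorescence with signal to noise across triplicate slides; reference of the scale not given here.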 Particulars: higher = more signal.
The nature of assay [13]: small-molecule microarray binders of probe aCHRDL2, primary screen, biochemical, biotinylated probe, 635/667 nm fluorescence (AID 1100). Particulars: higher = more signal.
Assay [14] in a line: splicing luciferase reporter signal modulators, primary screen, spliceosome inhibition project, cell-based, HEK293, splice +/- reporter (AID 1101).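 Also: HEK293 cells carrying a splicing-competent luciferase reporter gene; test concentration not given here.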 Particulars: luminescence, 24 h, higher = more signal, called active from +8 up or from −8 down. Background: A reporter such as luciferase makes a cellular process visible.
Assay [15] concerns the target Fibroblast growth factor 10 (Homo sapiens) (UniProt O15520). Kind of assay: FGF10 binders on small-molecule microarrays, primary screen, biochemical, small-molecule microarray, 635 nm fluorescence (AID 1102). Particulars: FGF10 binding, fluorescence 635 nm, higher = more signal.
The subject of assay [16] is glycogen synthase kinase-3 (GSK3A per assay name; protocol says GSK3B). The experiment in a line: GSK3 binders on small-molecule microarrays, primary screen, biochemical, small-molecule microarray, 635 nm fluorescence, GSK3A (AID 1103). Also: the record names both GSK3A and GSK3B. To be noted: small-molecule microarray binding, fluorescence 635 nm; higher = more signal.
In assay [17] the target is Epidermal growth factor receptor (Homo sapiens) (UniProt P00533). The experiment in a line: EGFR binders on small-molecule microarrays, primary screen, biochemical, small-molecule microarray, 635 nm fluorescence (AID 1104).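 Also: score merges 667 nm emission intensity with spot signal to noise over triplicate slides.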 Particulars: EGFR binding, higher = more signal.
Sequence of Epidermal growth factor receptor (Homo sapiens) (P00533 whole entry, looked up): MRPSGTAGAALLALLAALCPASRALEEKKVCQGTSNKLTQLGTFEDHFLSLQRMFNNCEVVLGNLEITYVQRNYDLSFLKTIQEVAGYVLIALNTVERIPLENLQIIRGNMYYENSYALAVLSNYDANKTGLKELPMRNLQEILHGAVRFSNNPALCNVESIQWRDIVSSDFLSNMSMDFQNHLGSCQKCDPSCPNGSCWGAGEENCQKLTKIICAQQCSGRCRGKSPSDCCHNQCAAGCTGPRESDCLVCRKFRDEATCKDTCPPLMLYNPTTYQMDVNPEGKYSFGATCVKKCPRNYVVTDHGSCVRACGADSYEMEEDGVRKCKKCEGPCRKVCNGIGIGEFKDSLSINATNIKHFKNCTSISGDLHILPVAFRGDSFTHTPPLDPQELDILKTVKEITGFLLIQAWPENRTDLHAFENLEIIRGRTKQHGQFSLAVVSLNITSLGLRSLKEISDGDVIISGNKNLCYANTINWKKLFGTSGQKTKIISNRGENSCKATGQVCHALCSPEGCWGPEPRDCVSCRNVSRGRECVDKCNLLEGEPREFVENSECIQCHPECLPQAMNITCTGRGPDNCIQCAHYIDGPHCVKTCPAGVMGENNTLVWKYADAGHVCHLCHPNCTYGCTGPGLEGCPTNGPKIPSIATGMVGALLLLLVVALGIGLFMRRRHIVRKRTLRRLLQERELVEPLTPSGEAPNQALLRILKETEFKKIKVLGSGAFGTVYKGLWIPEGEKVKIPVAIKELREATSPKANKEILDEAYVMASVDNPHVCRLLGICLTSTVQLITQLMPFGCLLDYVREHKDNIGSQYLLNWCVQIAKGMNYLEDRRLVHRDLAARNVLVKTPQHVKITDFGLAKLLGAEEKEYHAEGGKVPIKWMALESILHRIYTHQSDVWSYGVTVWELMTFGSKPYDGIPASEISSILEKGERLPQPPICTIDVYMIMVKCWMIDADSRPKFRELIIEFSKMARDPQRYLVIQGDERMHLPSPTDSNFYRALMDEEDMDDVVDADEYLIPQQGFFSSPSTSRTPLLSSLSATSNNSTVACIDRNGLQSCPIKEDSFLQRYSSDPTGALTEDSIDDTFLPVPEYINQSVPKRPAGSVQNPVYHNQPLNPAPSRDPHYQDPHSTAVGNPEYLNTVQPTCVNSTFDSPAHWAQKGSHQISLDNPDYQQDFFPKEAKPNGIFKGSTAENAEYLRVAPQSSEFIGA
Assay [18] deals with Follistatin-related protein 3 (Homo sapiens) (UniProt O95633). Kind of assay: FSTL3 binders on small-molecule microarrays, primary screen, biochemical, small-molecule microarray, 635 nm fluorescence (AID 1105).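 Also: score merges emission near 667 nm and signal to noise per printed spot across three slides.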 To be noted: FSTL3 binding, higher = more signal.
Sequence of Follistatin-related protein 3 (Homo sapiens) (O95633 whole entry, looked up): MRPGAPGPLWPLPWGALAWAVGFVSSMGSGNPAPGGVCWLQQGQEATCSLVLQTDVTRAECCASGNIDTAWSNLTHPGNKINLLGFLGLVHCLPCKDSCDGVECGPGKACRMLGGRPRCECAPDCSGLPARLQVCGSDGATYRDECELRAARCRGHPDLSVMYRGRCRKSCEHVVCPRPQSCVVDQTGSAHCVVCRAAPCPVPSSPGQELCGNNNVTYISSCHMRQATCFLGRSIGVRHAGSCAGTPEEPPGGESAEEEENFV
In assay [19] the target is Dickkopf-related protein 1 (Homo sapiens) (UniProt O94907). Kind of assay: DKK1 binders on small-molecule microarrays, primary screen, biochemical, small-molecule microarray, 635 nm fluorescence scan (AID 1106).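 Also: score merges emission near 667 nm with signal to noise over three replicate slides.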 Particulars: DKK1 binding, higher = more signal.
Sequence of Dickkopf-related protein 1 (Homo sapiens) (O94907 whole entry, looked up): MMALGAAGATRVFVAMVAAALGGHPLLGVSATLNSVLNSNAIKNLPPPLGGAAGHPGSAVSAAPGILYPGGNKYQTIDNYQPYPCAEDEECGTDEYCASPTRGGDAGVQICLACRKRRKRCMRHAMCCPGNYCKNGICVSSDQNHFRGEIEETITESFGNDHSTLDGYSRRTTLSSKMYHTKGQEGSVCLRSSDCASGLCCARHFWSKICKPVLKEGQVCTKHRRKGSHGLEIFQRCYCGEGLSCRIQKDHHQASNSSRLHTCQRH
For assay [20], the system named is Inhibin beta A chain (activin A). Kind of assay: INHBA (activin A) binders on microarrays, primary screen, biochemical, small-molecule microarray, 635 nm fluorescence scan (AID 1107).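 Also: mouse activin A protein probed at 4.33 µg/mL on printed slides; score merges bound-protein fluorescence near 667 nm with spot signal-to-noise.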 To be noted: small-molecule microarray binding, higher = more signal.

The source made the active and inactive calls.

Sequence of Fibroblast growth factor 10 (Homo sapiens) (O15520 whole entry, looked up): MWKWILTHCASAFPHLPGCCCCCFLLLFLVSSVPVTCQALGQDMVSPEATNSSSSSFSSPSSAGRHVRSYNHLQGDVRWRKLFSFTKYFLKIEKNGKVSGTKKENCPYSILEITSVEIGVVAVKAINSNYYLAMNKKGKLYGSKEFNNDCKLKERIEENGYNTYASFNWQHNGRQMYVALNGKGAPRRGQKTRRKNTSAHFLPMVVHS
Sequence of Torsin-1A-interacting protein 2 (Homo sapiens) (Q8NFQ8 whole entry, looked up): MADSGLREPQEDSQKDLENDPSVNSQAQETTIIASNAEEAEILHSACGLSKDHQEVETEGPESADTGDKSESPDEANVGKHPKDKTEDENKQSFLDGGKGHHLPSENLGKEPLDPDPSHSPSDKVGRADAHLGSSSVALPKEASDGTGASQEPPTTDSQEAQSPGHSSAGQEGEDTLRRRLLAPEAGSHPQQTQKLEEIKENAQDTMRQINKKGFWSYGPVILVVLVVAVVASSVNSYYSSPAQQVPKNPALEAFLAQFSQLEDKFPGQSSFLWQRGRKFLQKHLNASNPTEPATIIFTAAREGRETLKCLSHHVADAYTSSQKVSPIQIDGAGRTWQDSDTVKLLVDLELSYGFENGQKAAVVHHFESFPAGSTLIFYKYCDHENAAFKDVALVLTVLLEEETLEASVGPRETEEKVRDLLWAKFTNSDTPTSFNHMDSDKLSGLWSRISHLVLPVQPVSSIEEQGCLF

Consider `CC(C)C(=C=CC[C@@H](O)c1cccc(OCCO)c1)CCO`, for which the composite z-score in [1] is -0.102; in [5] it was 1.07; in assay [7] it was -0.0003; in assay [8] it was 0.305; in assay [9], 0.454; in [10], 0.0241. In addition, the composite z-score is 0.725 in assay [11]; 0.0614 in [12]; 0.111 in assay [13]; 1.51 in [15]; -0.615 in [16]; -0.554 in assay [17]. Further, the composite z-score in assay [18] amounted to 0.457; in assay [19], 0.137; in assay [20], 0.677. The z-score in [2] was 0.493 (inactive); in [3], -0.0344 (inactive); in assay [4], -0.0595 (inactive); in assay [6], 0.739 (inactive); in assay [14], -0.87 (inactive).

As for `CN(C)C(=O)[C@]1(Cc2ccccc2CN=[N+]=[N-])N=C(c2ccc(OCCCO)cc2)O[C@@H]1c1ccccc1N=[N+]=[N-]`, the composite z-score in assay [1] was found to be 1.48; in assay [5] it was 3.43; in [7], 0.0369; in assay [8], 0.317; in assay [9] it was 0.618; in [10] it was 0.0427. For the same compound, the composite z-score in [11] was 1.18; in assay [12], 0.805; in assay [13], 0.884; in assay [15], 0.939; in assay [16] it was 0.631; in [17], -0.205. For the same compound, the composite z-score in assay [18] is 0.264; in [19], -0.0994; in assay [20], 0.814. Moreover, the z-score in assay [2] was -1.73 (inactive); in assay [3] it was 0.498 (inactive); in assay [4] it was 12.9 (active); in [6] it was -0.0046 (inactive); in assay [14], -1.27 (inactive).

In the case of `CC(C)CNC(=O)[C@@H]1c2ccccc2C(=O)N(Cc2ccccc2)[C@H]1c1ccc(CO)cc1`, the composite z-score in [1] is 0.586; in [5], 3.22; in assay [7], -0.188; in assay [8], -0.731; in assay [9], -0.677; in assay [10], -0.189. The composite z-score in assay [11] is 0.0346; in assay [12], 0.282; in assay [13] it was 0.96; in [15], -0.787; in assay [16], 0.0758; in assay [17] it was -1.35. Further, the composite z-score in assay [18] was -1.38; in assay [19], -1.05; in [20] it was -0.217. Moreover, the z-score in [2] was -0.416 (inactive); in assay [3] it was 0.138 (inactive); in [4] it was -0.895 (inactive); in [6] it was -0.73 (inactive); in [14], -0.18 (inactive).

Regarding `N[C@@H](Cc1ccccc1)Cn1cc(C2(O)CCCCC2)nn1`, the composite z-score in [1] is -0.235; in assay [5], 0.205; in assay [7] it was -0.128; in assay [8], 0.112; in assay [9], 0.293; in [10], -0.14. The composite z-score in assay [11] was -0.431; in assay [12] it was -0.149; in [13], 0.174; in [15], -0.493; in [16] it was -0.507; in assay [17], 0.0669. The values for the composite z-score in assay [18], in [19] and in [20] were -0.133, -0.0564 and -0.239, respectively. Also, the z-score in assay [2] is -0.692 (inactive); in [3], -0.16 (inactive); in assay [4], -0.522 (inactive); in [6], -1.15 (inactive); in assay [14], 0.242 (inactive).

Consider `CN(C)C(=O)[C@]1(Cc2ccccc2)N=C(c2ccc(OCCCO)cc2)O[C@@H]1c1ccccc1`, for which the composite z-score in [1] is 1.52; in assay [5] it was 3.52; in assay [7], 0.0735; in assay [8], 0.372; in [9], 0.771; in [10] it was -0.0157. Besides, the composite z-score in assay [11] was 0.747; in assay [12], 0.129; in assay [13] it was 0.624; in assay [15], 1.13; in assay [16] it was 1.29; in [17], -0.515. Further, the composite z-score in assay [18] is 0.289; in [19] it was -0.698; in assay [20], 0.231. Moreover, the z-score in assay [2] is 0.0608 (inactive); in assay [3] it was -3.66 (inactive); in assay [4] it was -0.344 (inactive); in assay [6] it was -0.465 (inactive); in [14] it was -0.012 (inactive).
